Shiga toxin inh = inhibitors of Shiga toxin in Vero cells | 290,000 tested, 9.2% active | Vero cells, Shiga toxin protein synthesis inhibition reporter | inhibition, % at 38.7 µM; in the data active = inhibition mostly above about 28%, no sharp cut-off; inactive = mostly below about 43%
Pf growth 48h = inhibits P. falciparum growth in the first generation, 48 h; P. falciparum luciferase growth in erythrocytes, 48 h; Potency, µM (top dose mostly 28.7 µM), usual class: inhibitors; 310,000 tested, 5.9% active
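Compounds are pin-transferred into medium, infected erythrocytes (2% hematocrit, 0.1% parasitemia final) are added, and plates sit one parasite generation at 37 C in 5% CO2. Detection reagent is then added and luminescence measured.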
AMA1 RON2 block = AMA1-RON2 (P. falciparum) interaction inhibition; AlphaScreen AMA1-biotinylated RON2 peptide binding; Potency, µM (highest dose often 58.2 µM), hits mostly inhibitors; 360,000 tested, 0.2% active; AID 720542; note: nearly all actives have a fitted effect of over 45% in size
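AMA1 (3D7) with his tag at 25 nM final met compounds first, then biotinylated RON2 peptide at 25 nM; detection used donor plus acceptor beads, 10 µg/mL apiece, read by AlphaScreen after 30 min at room temperature.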
Cycloheximide cs = counter-screen hit for Shiga toxin inhibitors, cycloheximide | max response, % | cell reporter, cycloheximide protein synthesis inhibition counterscreen | AID 2314 | 300,000 tested, 12% active; in the data active = max response mostly above about 13%, no sharp cut-off; inactive = mostly below about 14%; note: read at 38.3 µM for the half of the compounds with a filed dose
Pf growth 96h = P. falciparum growth inhibition at 96 hours | P. falciparum luciferase reporter growth, 96 h | Potency, µM (doses to about 28.7 µM), actives largely listed as inhibitors | 320,000 tested, 6.9% active | AID 504834
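Cell-based qHTS: luciferase-tagged P. falciparum in erythrocytes (2% hematocrit, 0.05% parasitemia final) incubated with compounds for 96 hours, 37 C, 5% CO2; luciferase detection reagent then added and luminescence measured.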
SARS PLpro yeast = blocks SARS-CoV papain-like protease in a yeast assay; S. cerevisiae expressing SARS-CoV PLpro, growth rescue; AID 485353; 330,000 tested, 0.19% active; Potency, µM (top dose mostly 32.9 µM), usual class: activators; calls by dose curve; note: nearly all actives have a fitted effect of over 55% in size
Hits are given with their value. In the library only some 19% were active in any assay of this set; here they are far more common. Unless noted, calls come from the whole dose curve; as a rule, active = well fitted curve in the direction sought with a large enough effect; inconclusive = small, poorly fitted or top-dose-only effect, or another doubt; inactive = no such curve, though single readings can be large; an effect the other way counts as inactive or inconclusive.

For C=CCc1cc(/C=N\NC(=O)CSc2nnc(CCCc3ccc(OC)c(C)c3)o2)cc(OC)c1O the results were Shiga toxin inh inactive, Pf growth 48h 3.7µM, AMA1 RON2 block inactive, Cycloheximide cs inactive, Pf growth 96h 2.9µM and SARS PLpro yeast inactive.
Screening Clc1ccccc1-c1nnc2n1-c1ccccc1SC2 returned Shiga toxin inh inactive, Pf growth 48h inconclusive, AMA1 RON2 block inactive, Cycloheximide cs inactive, Pf growth 96h inconclusive and SARS PLpro yeast inactive.
CCOC(=O)c1ccc(N2CCOCC2)c(NC(=O)COCC(=O)O)c1 was read as Shiga toxin inh inactive, Pf growth 48h inactive, AMA1 RON2 block inactive, Cycloheximide cs inactive, Pf growth 96h inactive and SARS PLpro yeast inactive.
`Cc1ccc(S(=O)(=O)N(c2cccc(C(F)(F)F)c2)C2C=CS(=O)(=O)C2)cc1` (configuration not stated) gave Shiga toxin inh inactive, AMA1 RON2 block inactive, Cycloheximide cs inactive, Pf growth 96h 17µM and SARS PLpro yeast inactive.
For COCCN(Cc1ccc(OC)cc1)c1c(C)nc2ccc(C(=O)NCCc3c[nH]c4ccccc34)cn12 the results were AMA1 RON2 block inactive.
`O=C(NC(=S)Nc1ccc(Oc2ccc(Cl)cc2)cc1)c1ccccc1` gave Shiga toxin inh inactive, Pf growth 48h inactive, AMA1 RON2 block inactive, Cycloheximide cs 19, Pf growth 96h inconclusive and SARS PLpro yeast inactive.
Screening Cc1cc(S(=O)(=O)N2CCCCC2CCNC(=O)C(=O)NC2CC2)ccc1F (configuration not stated) returned Pf growth 48h inactive, AMA1 RON2 block inactive, Pf growth 96h inconclusive and SARS PLpro yeast inactive.
`COc1ccc2[nH]cc(C(=O)NCCc3ccccc3)c(=O)c2c1` gave Shiga toxin inh 28.5, Pf growth 48h inactive, AMA1 RON2 block inactive, Cycloheximide cs inactive, Pf growth 96h inactive and SARS PLpro yeast inactive.
For CCCn1cc(CN2CCC(Cc3ccccc3)(C(=O)OCC)CC2)c(C)n1 the results were Shiga toxin inh inactive, Pf growth 48h inactive, AMA1 RON2 block inactive, Cycloheximide cs inactive, Pf growth 96h 10µM and SARS PLpro yeast inactive.
COc1ccc(S(=O)(=O)Nc2c(O)c3ccccc3oc2=O)cc1 was read as Shiga toxin inh 69, Pf growth 48h inactive, AMA1 RON2 block inactive, Cycloheximide cs 15, Pf growth 96h inactive and SARS PLpro yeast inactive.
Screening O=C(Nc1ccc(F)cc1F)c1sccc1SCc1cccc(C(F)(F)F)c1 returned Shiga toxin inh inactive, Pf growth 48h inactive, AMA1 RON2 block inactive, Cycloheximide cs inactive, Pf growth 96h inconclusive and SARS PLpro yeast inactive.
CC(C)(C)n1nc2c(c1NC(=O)c1cccc(Cl)c1)CS(=O)(=O)C2 was read as Shiga toxin inh inactive, Pf growth 48h inactive, AMA1 RON2 block inactive, Cycloheximide cs inactive, Pf growth 96h inactive and SARS PLpro yeast inactive.
Screening O=C(/C=C/C(=O)NCc1cccs1)NCc1cccs1 returned Shiga toxin inh inactive, Pf growth 48h inactive, AMA1 RON2 block inactive, Cycloheximide cs inactive, Pf growth 96h inactive and SARS PLpro yeast inactive.
`O=C(NCc1ccco1)C1(S(=O)(=O)c2ccccc2)CC=CC1` gave Shiga toxin inh inactive, Pf growth 48h inactive, AMA1 RON2 block inactive, Cycloheximide cs inactive, Pf growth 96h inactive and SARS PLpro yeast inactive.
Screening COc1ccc(OC)c(N(CC(=O)NCC2CCCO2)S(=O)(=O)c2ccccc2)c1 (configuration not stated) returned Shiga toxin inh inactive, Pf growth 48h inactive, AMA1 RON2 block inactive, Cycloheximide cs inactive, Pf growth 96h inactive and SARS PLpro yeast inactive.
Screening O=[N+]([O-])c1c(N2CCN(CCO)CC2)nc2ccccn12 returned Shiga toxin inh inactive, Pf growth 48h inactive, AMA1 RON2 block inactive, Cycloheximide cs inactive, Pf growth 96h inactive and SARS PLpro yeast inactive.
`O=C(NCCc1c[nH]c2ccccc12)C(=O)NCC1OCCCN1S(=O)(=O)c1cc(F)ccc1F` (configuration not stated) gave Shiga toxin inh inactive, Pf growth 48h 13µM, AMA1 RON2 block inactive, Cycloheximide cs inactive, Pf growth 96h 3.3µM and SARS PLpro yeast inactive.
Screening CC(C)Oc1ncnc2c1[nH]c1ccccc12 returned Shiga toxin inh 38.7, Pf growth 48h inconclusive, AMA1 RON2 block inactive, Cycloheximide cs 30.3, Pf growth 96h inconclusive and SARS PLpro yeast inactive.
For N#Cc1c(NC(=O)c2ccccc2)sc2c1CCC2 the results were Shiga toxin inh 196, AMA1 RON2 block inactive, Cycloheximide cs 46, Pf growth 96h inactive and SARS PLpro yeast inactive.
Screening COCCN1C=C2C(=O)C(C)(OC(=O)CCC(=O)OC)C(=O)C(Br)=C2C=C1c1ccc(OC)cc1 (configuration not stated) returned AMA1 RON2 block inactive.
Screening COc1ccccc1NS(=O)(=O)c1cc(NC(=O)c2[nH]c(C)c(C(C)=O)c2C)ccc1N1CCOCC1 returned Shiga toxin inh inactive, Pf growth 48h 7.4µM, AMA1 RON2 block inactive, Cycloheximide cs inactive, Pf growth 96h inconclusive and SARS PLpro yeast inactive.
`COc1cc(SC)ccc1C(=O)NCCOc1c(C)cc(C)cc1C` gave Shiga toxin inh inactive, Pf growth 48h 13µM, AMA1 RON2 block inactive, Cycloheximide cs inactive, Pf growth 96h 4.7µM and SARS PLpro yeast inactive.
For CC1CCCN(C(=O)CSc2nc3ccccc3o2)C1 (configuration not stated) the results were Shiga toxin inh 61, Pf growth 48h inactive, AMA1 RON2 block inactive, Cycloheximide cs inactive, Pf growth 96h inconclusive and SARS PLpro yeast inactive.
For COc1ccc(NC(=O)COC(=O)CNS(=O)(=O)c2ccc(F)c(F)c2F)cc1OC the results were Shiga toxin inh inactive, Pf growth 48h inactive, AMA1 RON2 block inactive, Cycloheximide cs inactive, Pf growth 96h inactive and SARS PLpro yeast inactive.
Screening O=C(OCC(=O)N1CCCCC1)c1cc2ccccc2cc1O returned Shiga toxin inh inactive, Pf growth 48h inactive, AMA1 RON2 block inactive, Cycloheximide cs 24.1, Pf growth 96h 9.28µM and SARS PLpro yeast inactive.
Screening CC(C)Oc1ccc(S(=O)(=O)N2CCOCC2)cc1NC(=O)C1=NN(c2ccccc2)C(=O)CC1 returned Pf growth 48h 3.7µM, AMA1 RON2 block inactive, Pf growth 96h 1.7µM and SARS PLpro yeast inactive.
For O=C(NS(=O)(=O)Nc1ccc(Cl)cc1)c1c[nH]c2ccccc12 the results were Shiga toxin inh inactive, Pf growth 48h inactive, AMA1 RON2 block inactive, Cycloheximide cs inactive, Pf growth 96h inactive and SARS PLpro yeast inactive.
`O=C1c2cccnc2C(=O)N1c1ccccc1-c1ccccc1` gave Shiga toxin inh inactive, AMA1 RON2 block inactive, Cycloheximide cs inactive and SARS PLpro yeast inactive.
`CC1CCN(CCCNC(=O)c2coc3nc4ccccc4nc23)CC1` gave Shiga toxin inh inactive, Pf growth 48h inconclusive, AMA1 RON2 block inactive, Cycloheximide cs inactive, Pf growth 96h inactive and SARS PLpro yeast inactive.
CCCNC(=O)C1(C)CCN(Cc2ccc(Oc3ccccc3)cc2)C1 (configuration not stated) was read as AMA1 RON2 block inactive.
For NC(=O)/C(=N\OC(=O)c1ccco1)c1nc(-c2ccc(Br)cc2)cs1 the results were Shiga toxin inh inactive, Pf growth 48h inactive, AMA1 RON2 block inactive, Cycloheximide cs inactive, Pf growth 96h inactive and SARS PLpro yeast inactive.
Cc1c(NC(=O)COc2cccc(Cl)c2Cl)c(=O)n(-c2ccccc2)n1C was read as Pf growth 48h inactive, AMA1 RON2 block inactive, Pf growth 96h inactive and SARS PLpro yeast inactive.

Assay outcomes from PubChem.
